25 molecules from PubChem BioAssay AID449762 (Southern Research Specialized Biocontainment Screening …, 2010) can be followed below.

About 1,900 (0.58%) of roughly 330,000 compounds were called active. Another 4% or so got no clear call; they are omitted. Not all results are given here. Entries with a potency or affinity are not part of this list. Values without a mark were called inactive. No stated cut-off is given here; in the data, inconclusive means inhibition above about 70% without an active follow-up result; inactive means below that.

A short description of this assay: M. tuberculosis growth inhibition, HTS (AID 449762).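 Further: bacterial growth assessed after seven days of incubation.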 The settings on record: M. tuberculosis H37Rv growth inhibition, 7H9 media; at 25 µM; hits give high values.
Consider `CCC(=O)c1ccc(OCC(O)CNC2CCCC2)cc1` (stereo not given), for which the inhibition is -4.31%.

Regarding `Clc1ccc(Cn2ncc3c(N4CCCC4)ncnc32)cc1`, the inhibition was 6.77%. Next, `Cc1ccc(Cn2ncc3c(N4CCN(Cc5ccc(Cl)cc5)CC4)ncnc32)cc1`: 35%. Regarding `COc1ccc(NC(=O)c2c3c(nc4ccccc24)CCC3)cc1`, the inhibition is 2.33%. Next, `CCC(O)(CC)C(=O)NN(C(=O)CCl)c1ccccc1`: 64.9%; `CCCC(O)(CCC)C(=O)NN(C(=O)CCl)c1ccccc1`: 64.3%. For `CC(C)(C)NC(=O)C1Cc2ccccc2CN1S(=O)(=O)c1ccc(F)cc1` (stereo not given), the inhibition was -4.99%. Next, `CC(C)Oc1cccc(C(=O)C2CCCN(Cc3cnc(N4CCOCC4)s3)C2)c1` (stereo not given): 0.96%; `CCN(CC)CCN(C(=O)c1ccc(S(=O)(=O)N2CCCCC2)cc1)c1nc2cc3c(cc2s1)OCO3`: 1.42%; `CCOC(=O)N1CCN(S(=O)(=O)c2ccc(C(=O)N(CCN(CC)CC)c3nc4ccc(C)cc4s3)cc2)CC1`: -2.86%. Next, `CCN(CC)C(=O)N1CCC(NC(=O)c2ccc(C(C)(C)C)cc2)CC1`: 9.36%. Next, `Cc1cc(NC(=O)CSc2nc3ccccc3s2)no1`: 3.12%. Consider `Cc1ccc(C=C2C(=O)c3ccccc3C2=O)o1`, for which the inhibition is -3.84%. Next, `NS(=O)(=O)c1ccc(-c2ccc(/C=C3\C(=O)Nc4ccccc43)o2)cc1`: -2.7%. `CC1CN(S(=O)(=O)c2cccc(C(=O)NCCCn3ccnc3)c2)CC(C)O1` (stereo not given): the inhibition was -14.2%.

In the case of `CCOC(=O)NC(=O)c1cn(N(C)c2ncc(C(F)(F)F)cc2Cl)c(=O)[nH]c1=O`, the inhibition was -2.39%. Next, `CC(OC(=O)c1ccco1)C(=O)Nc1ccc(Cl)cn1` (stereo not given): 0.78%; `CC(OC(=O)c1cc[n+]([O-])cc1)C(=O)Nc1ccc(Cl)cn1` (stereo not given): -4.2%; `COC(=O)c1sccc1-n1cccc1C(=O)C(=O)N1CCCC1`: 0.85%. Consider `CCOCc1cnc(C)nc1NCC(=O)c1c(C)[nH]c2ccc(OC)cc12`, for which the inhibition was -0.42%. Next, `COc1cc2c(C(=O)N3CCN(c4cccc(Cl)c4)CC3)cn(C)c(=O)c2cc1OC`: -1.4%; `CCn1cc(C(=O)N2CCN(c3cccc(Cl)c3)CC2)c2cc(OC)c(OC)cc2c1=O`: -2.64%; `O=C(O)CCC(=O)NNC(=O)CCC1CCCCC1`: 0.82%.

On to `CCOC(=O)c1c(NC(=O)OC)sc(C(=O)N(CC)CC)c1C`, for which the inhibition is 10.1%. Next, `CCN(CC)C(=O)c1[nH]cnc1C(=O)NCc1ccc(CNC(=O)OC(C)(C)C)cc1`: -4.15%.

The term inhibition denotes the relative decrease from the control value, in per cent.
